Assay results reported in the supplement of paper PMC11417369.
The full ranking holds about 25,000 sequences; the median of “ln(normalized median fluorescence intensity)” is about 9.3, and the highest 2% start at about 10. The sample as a whole holds a higher share of the highest values than the screen did.

What follows are sequences tested on PF3D7_0420300 AP2 domain 1 (GST-tagged) (assay: gcPBM binding intensity (ln(normalized median fluorescence intensity)); higher = stronger DNA binding).
Outline: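 The binding buffer was 1× PBS containing 1% milk, 0.2 mg/ml BSA, 0.5% salmon testes DNA and 0.03% Triton X-100. In it, GST-tagged P. falciparum DNA-binding domains expressed in E. coli were applied for 1 h to an Agilent 4 × 180k array of primer-extended double-stranded 36-bp intergenic genomic probes plus negative controls. Binding intensity, read with Alexa488 anti-GST antibody and a 488 nm scan, is the highest Masliner-normalised natural-log median intensity across replicate spots of either probe orientation.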

Sequence	gcPBM binding intensity (ln)
GTAAAATTTACATAGAGTACTTATATTTTTTTCTGC [XGTACX_site3414]	8.96
TATGTACAAATATGTACACACACACCGATATATATA [CACACA_site4487]	9.96
AAAAAAAAAAAATACACACAAACACAAATTAAATAA [CACACA_site3809]	9.88
AAAAAAAAAAAAAACACACACACACGCACATATACA [CACACA_site7288]	10.2
GGCAAATTTATTATACCCACATACATACATACATAC [XGTACX_negctrl_site186]	9.24
TATAATAAAATTTTTACACACTTTAAAAAAAAAAAA [CACACA_site524]	9.06
AAAATACATGGACACACACACACACCGATATATATA [CACACA_site5885]	10.3
TACATATTTTTCTTTTCACACATGGAAAAAAAAGGT [CACACA_site5146]	9.11
GTACATAGGTATAGCACACACAAATGTAGGTATTTT [CACACA_site4049]	9.65
GACATTGATACCAGTAGTACCTATAGATGTTTGTTT [XGTACX_site5736]	9.55
CACGCGCACCAACACACACACACACCCATATATATA [CACACA_site2204]	10.3
TGTATTAATAAAAATACACACATCATATTATAGAAA [CACACA_site7629]	9.49
AAAACAAATAGACACGCACACAAAAAAAAAAAAAAA [CACACA_site801]	9.33
TTTTTTTTTTTTTTTGGTACACATTTTGGTTAATGG [XGTACX_site5109]	9.06
TAAATATATATATACACACACACCAAAGCAATAGAT [CACACA_site2940]	10.3
TTGTTATAGAAGCATTCACACACACCCATACATACA [CACACA_site8414]	9.87
TTTTAAGAATAAAATTGTACACATACATGTGTTCGC [XGTACX_site438]	9.09
CTTATTATTATATGGGTGCTCATATTTTTCTTTTTT [GTGCAC_site9723]	9.4
TTATATTCTAGAGACACATGCGATTTTTTATTTTAT [TGCATGCA_site649]	9.42
ATAAAATTTTATATGGGTACATAATATAATATATAT [XGTACX_site8160]	9.21
TATAAGAGAATATATACACACAAAAATATATACAGT [CACACA_site1668]	9.89
TTCAAAGACACAATCACACACATACATAAATATACA [CACACA_site687]	9.84
TTAAAAAAAAAACACACACACATACCCATATATATA [CACACA_site5768]	9.97
TGCACGCACAGACACACACACAACTAAAAAATAATG [CACACA_site7250]	9.72

Sequence	gcPBM binding intensity (ln)
ATAATTTGGAAACACACACACACACCCACATATATA [CACACA_site2286]	10.3
AAAAACTAACTGTATTGTACTCTCTTATAAATTCAC [XGTACX_site8967]	9.15
CACATACAGATATATACACACAAATATATATACTCA [CACACA_site4591]	9.76
ATAATACACAAGCACACACACACACGGATATTTATA [CACACA_site6714]	10.3
AAACCGTGGGAGCACACACACACACGCGCACATATA [CACACA_site6288]	10.1
GGAGCACCCAGACACACACACACATATATATATATA [CACACA_site336]	10.1
CTAGCAAATACATACACACACACACCGATACATATA [CACACA_site9164]	10.2
AGCACAGACGGACACACACACACACCCACAGACACA [CACACA_site4358]	10.2
TATATAAATAGACACACACACACATATAAATAAATA [CACACA_site7855]	10.2
TGGGAATAAAAACACACACACACACCGATATATATA [CACACA_site5875]	10.3
TAAATATATTTATACACACACACCAAAGCAATAGAT [CACACA_site7393]	10.3
TTTCCTTTTTTAATATGTACACATATTATTATATCT [XGTACX_site3079]	9.45
AAAAAAAAAAAACACACACACACATACAAAATATAT [CACACA_site1448]	10.3
TGTAAATATATATATACACACACACCGAAGCAATAG [CACACA_site8960]	10.1
CATACACAGAAACACACACACATATATATATATATA [CACACA_site4519]	9.79
TGATATCTTAAGAAATGTACAAAGATATAACCATTT [XGTACX_site1913]	9.11
AAAAAAAAAAAAAACACACACACACCCATAAATATA [CACACA_site151]	9.88
AATACTCAAAAGAATCGTACAAACAACACTCCCACG [XGTACX_site7564]	9.4
TATTTTATTATACCAAGTACAAAATTTAAATATGAA [XGTACX_site5478]	8.99
GTTATAGAAGCATTCACACACACACGGACATACACA [CACACA_site6801]	10.1
ATGGCCATAATATAGACACACATATATAAATATATA [CACACA_site2230]	9.28
TATAACATAAAACACACACACATACATACACAAAAA [CACACA_site1804]	10.1
AAAGACGTTTATAAATGTACATACACTTTAAAAGTT [XGTACX_site8753]	9.08
